Compounds with a hit are over-represented: about 2.4% of the library has one in this group of screens.
eIF4H inh: inhibitors of RNA binding by human eIF4H | Q15056 | eIF4H fluorescence polarization binding assay | 290,000 compounds, 0.94% hits | AID 2012 | inhibition, % at 35 µM;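 note: calls also rest on retests at 20 µM and on dose response follow-up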
eIF4E-4G inh: inhibitors of eIF4E and eIF4G interaction in translation initiation; P63073+Q04637; TR-FRET eIF4E-eIF4GI(517-606) binding, 2 h; inhibition, % at 21.7 µM; 220,000 compounds, 0.37% hits;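 active = inhibition above about 30%, limit read from the data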
PfM18AAP inh-1: PfM18AAP enzyme inhibition. recombinant PfM18AAP, H-Glu-NHMec fluorogenic cleavage. inhibition, % at 7.35 µM. 290,000 compounds, 1.2% hits;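 active = inhibition above the campaign mean inhibition over all tested compounds plus 3 SD, cut at about 28% in these data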
MLLE-PAM2 inh: inhibitors of microRNA-mediated deadenylation, human PABP1 MLLE binding; 360,000 compounds, 0.36% hits; GST-MLLE / FITC-PAM2 fluorescence polarization; inhibition, % at 20 µM; in the data active = inhibition above about 35%, passing the limit was not always enough
PERK inh: inhibitors of human PERK kinase | Q9NZJ5 | CHO PERK-DD fusion, SEAP luminescence translation reporter | inhibition, % at 5.6 µM | 220,000 compounds, 0.17% hits;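 active = inhibition above the mean inhibition of all tested compounds plus 3 SD, set separately per screening campaign, cut at about 2.9% in these data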;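 note: PERK kinase domain activated by AP20187 dimerizer at 100 nM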
PABP polyA inh: PABP-poly(A) binding inhibition; P11940; PABP-poly(A) RNA binding, fluorescence polarization; inhibition, % at 35 µM; 290,000 compounds, 1% hits; AID 2014;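 note: calls also rest on retests at 20 µM and on dose response follow-up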
PfM18AAP inh-2: PfM18AAP inhibition, confirmation; shares compounds with PfM18AAP inh-1; recombinant PfM18AAP, H-Glu-NHMec fluorogenic cleavage; inhibition, % at 7.35 µM; 2,400 compounds, 28% hits; AID 2170;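 active = mean inhibition over replicate wells above the hit cutoff set for the earlier primary screen, cut at about 29% in these data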
CTSL1 counter: counter-screen for PFM18AAP inhibitors: confirmation of human cathepsin L inhibitors; AID 2178; inhibition, % at 5.96 µM; shares compounds with PfM18AAP inh-1; 2,400 tested, under 10 active; purified cathepsin L1, Z-Leu-Arg-MCA fluorescence;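 active = average inhibition across replicates above the hit cutoff set in the earlier primary screen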
Each line names hits and unclear results; the compound was inactive in the other large screens (follow-up assays come after a bar, where shown). Unless noted, the rule behind the calls is not given here.

CCOc1cc(C2C(C(=O)c3ccco3)=C(O)C(=O)N2CCc2ccccc2)ccc1O (centres undefined)	PfM18AAP inh-1 32.8 | PfM18AAP inh-2 inactive | CTSL1 counter inactive
Cn1c(SCc2c(Cl)cccc2Cl)nc(C(F)(F)F)cc1=O	none
O=C(CCC(=O)OCC(=O)c1ccc([N+](=O)[O-])cc1)Nc1ccccc1Cl	PfM18AAP inh-1 40 (no result: eIF4E-4G inh, PERK inh) | PfM18AAP inh-2 inactive | CTSL1 counter inactive
O=C(CSc1ncn[nH]1)Nc1nc(-c2ccccc2)cs1	PfM18AAP inh-1 40 | PfM18AAP inh-2 46 | CTSL1 counter inactive
CC(=O)Nc1nonc1NC(=O)CSc1ncn[nH]1	PfM18AAP inh-1 47.6 | PfM18AAP inh-2 39.6 | CTSL1 counter inactive
O=C(COC(=O)Cc1n[nH]c(=O)c2ccccc12)Nc1cccc(C(F)(F)F)c1	none
Cc1ccc(S(=O)(=O)Nc2ccc3ncccc3c2[N+](=O)[O-])cc1	none (no result: eIF4H inh, eIF4E-4G inh, PfM18AAP inh-1, PERK inh, PABP polyA inh)
Cc1c(Cl)cccc1NC(=S)Nn1cnnc1	PfM18AAP inh-1 76 | PfM18AAP inh-2 76 | CTSL1 counter inactive
CC(=O)c1sc2nsc(SCCN3CCCC3)c2c1N	PfM18AAP inh-1 32.0 | PfM18AAP inh-2 inactive | CTSL1 counter inactive
Cc1ccc2c(c1)N(CCC(=O)NCCCOC(C)C)C(=O)C(C)O2 (centres undefined)	none
Oc1ccc(/C=N/NC(=S)Nc2cccnc2)c(O)c1O	eIF4H inh 87.0, eIF4E-4G inh 57.6, PfM18AAP inh-1 62.1, PABP polyA inh 56.1 | PfM18AAP inh-2 34.1 | CTSL1 counter inactive
CN=c1scc(C)n1/N=C/c1ccc(O)c(O)c1O	PfM18AAP inh-1 47 | PfM18AAP inh-2 inactive | CTSL1 counter inactive
O=c1[nH]c(CN2CCN(c3ccccc3)CC2)nc2scc(-c3ccccc3)c12	eIF4H inh inconclusive
COCCCNC(=S)N/N=C/c1ccc(O)cc1O	PfM18AAP inh-1 35.8 | PfM18AAP inh-2 inactive | CTSL1 counter inactive
Cc1cc(C)nc(SCC(=O)c2cc3ccccc3oc2=O)n1	PfM18AAP inh-1 40 | PfM18AAP inh-2 inactive | CTSL1 counter inactive
Cc1ccc(C2CC(=O)N3CN(c4ccc(Br)cc4)CSC3=C2C#N)o1 (centres undefined)	eIF4H inh 41.2, PfM18AAP inh-1 37.2, PABP polyA inh 91.6 | PfM18AAP inh-2 inactive | CTSL1 counter inactive
S=C(Nc1ccc(Cl)cc1)Nc1ccc2c(c1)OCCO2	none (no result: eIF4E-4G inh, PERK inh)
CC(=O)Nc1ccc(S(=O)(=O)Nc2ncccn2)cc1	none
CC(=O)Nc1ccc(C(=O)OCCc2ccccc2)cc1	none (no result: eIF4E-4G inh, PERK inh)
C(=N\Nc1ncnc2sc3c(c12)CCC3)/c1ccncc1	PfM18AAP inh-1 48.4 | PfM18AAP inh-2 inactive | CTSL1 counter inactive
C[C@@]12C(=O)Nc3ccccc3C(=O)N1[C@H]1c3cc(Br)ccc3OC[C@@H]1[C@@H]2c1ccccc1	none (no result: eIF4H inh, eIF4E-4G inh, PfM18AAP inh-1, PERK inh, PABP polyA inh)
C=CCNC(=S)NNC(=O)c1cc(O)ccc1O	PfM18AAP inh-1 39.0 | PfM18AAP inh-2 28.9 | CTSL1 counter inactive
COc1ccc(N2Cc3ccccc3C2=O)cc1	none (no result: eIF4E-4G inh, PERK inh)
Oc1ccc(/C=N/n2c(-c3ccco3)csc2=Nc2cccnc2)c(O)c1	none
O=C(NCC1CCCO1)c1ccccc1 (centres undefined)	none
COc1ccccc1Oc1ccc(S(=O)(=O)NCc2ccccn2)cc1	none
CCOC(=O)C1=C(Nc2ccccc2)OCC1=O	none
O=C(CN1CCN(c2ccccc2F)CC1)c1ccc(O)c(O)c1	PfM18AAP inh-1 60 (no result: eIF4E-4G inh, PERK inh) | PfM18AAP inh-2 37 | CTSL1 counter inactive
NC1=C(c2ccc([N+](=O)[O-])cc2)C(=O)CO1	none
Cc1ccc(C(=O)n2cnnc2N)cc1C	PfM18AAP inh-1 44 | PfM18AAP inh-2 57 | CTSL1 counter inactive
O=C(O)c1ccccc1C(=O)Nc1n[nH]c(=S)s1	PfM18AAP inh-1 63 | PfM18AAP inh-2 inactive | CTSL1 counter inactive
CN(C)S(=O)(=O)c1ccc(NC(=O)COC(=O)C2CC3CCCC(C2)C3=O)cc1 (centres undefined)	none
O=C(NCC1CCCO1)NC1(C(F)(F)F)Oc2ccccc2O1 (centres undefined)	PfM18AAP inh-1 36.8 | PfM18AAP inh-2 inactive | CTSL1 counter inactive
NC(=S)N/N=C/c1ccccc1O	none
